Source: PubChem BioAssay AID1850 (Southern Research Specialized Biocontainment Screening …, 2009)
Among all 310,000 compounds or so, about 1,000 (0.32%) were called active. These entries were drawn from the full list. Entries with a potency or affinity are not part of this list. Unmarked numbers belong to inactive results. The rule behind the calls is not given here.

Test: PhoP regulon inhibitors, Salmonella typhi PhoP promoter GFP reporter, confirmatory (AID 1850);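 note: 0% = induced wells with vehicle and 100% = uninduced wells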
Conditions: fluorescence, 4 h, at 50 µM, active compounds read high

Which inhibition does the source give for `COc1cccc(C(C)NC(=O)Nc2cc(Cl)ccc2OC)c1` (configuration not stated) here?
Its inhibition is 2.05%.

With `COc1ccc(C(CC(=O)O)c2ccc3c(c2)OCO3)cc1` (configuration not stated) as the molecule, how does the inhibition read?
Its inhibition is 0.47%.

For `CCOc1ccc(OCC)c(NC(=O)Cn2cccc2)c1`, which inhibition is on record?
The inhibition was -4.63%.

Which inhibition does the source give for `O=C(Nc1cccc(NC(=O)c2ccc(-c3ccc(Br)cc3)o2)c1)c1ccco1` here?
Its inhibition is 7.16%.

For `Cc1c(C)c2cc(Cl)c(OC(C)C(=O)NCCN3CCOCC3)cc2oc1=O` (configuration not stated), which inhibition is on record?
The inhibition was 14.4%.

For `CCn1c(COc2ccccc2C)nc2ccccc21`, which inhibition is on record?
Its inhibition is 1.26%.

Which inhibition does the source give for `CCCn1c(COc2ccccc2OC)nc2ccccc21` here?
Its inhibition is 4.56%.

Which inhibition does the source give for `Cn1c(COc2ccccc2O)[n+](C)c2ccccc21` here?
The inhibition was 4.42%.

Which inhibition does the source give for `CCOC(=O)Cn1c(COc2ccccc2OC)[n+](C)c2ccccc21` here?
Its inhibition is 1.54%.

With `Clc1cccc(OCCOCCN2CCNCC2)c1Cl` as the molecule, how does the inhibition read?
The inhibition was 6.19%.

With `Cc1ccc(S(=O)(=O)NCCC(=O)NCCSc2ccc(Br)cc2)cc1` as the molecule, how does the inhibition read?
Its inhibition is -3.98%.

Which inhibition does the source give for `Cc1ccc(CS(=O)(=O)CCC(=O)NCC2CCCO2)cc1` (configuration not stated) here?
Its inhibition is -9.31%.

For `Cc1ccc2nc(SCC(=O)N3CCCC3)[nH]c2c1`, which inhibition is on record?
The inhibition was -0.85%.

Which inhibition does the source give for `O=C(NC1CCCC1)c1ccc(Cl)s1` here?
Its inhibition is -8.57%.

Which inhibition does the source give for `O=C(NNC(=O)c1ccc(Br)s1)NC1CCCCC1` here?
The inhibition was -2.75%.

With `Cc1ccsc1C(=O)C1CCCN(Cc2c(C)nn(C(C)C)c2C)C1` (configuration not stated) as the molecule, how does the inhibition read?
Its inhibition is -6.7%.

With `COc1ccc(N2CC(O)=C(c3nc(-c4ccc(F)cc4)cs3)C2=N)cc1OC` as the molecule, how does the inhibition read?
The inhibition was -0.03%.

With `Nc1cc(=O)n(Cc2ccccc2)c(=O)n1-c1ccc(F)cc1` as the molecule, how does the inhibition read?
Its inhibition is -13.9%.

Which inhibition does the source give for `O=C(OC1CCCCC1)c1cc2ccccc2oc1=O` here?
Its inhibition is 9.64%.

With `c1ccc(C[C@H]2CN=C(Nc3ccccc3)N2CC2CCC2)cc1` as the molecule, how does the inhibition read?
Its inhibition is 0.99%.

Which inhibition does the source give for `CCn1c2nc(SCCN3CCOCC3)nnc2c2cc(C)cc(C)c21` here?
Its inhibition is -16.9%.

For `CN(C)CCCn1c(SCC(=O)N2CC(=O)Nc3ccccc32)nc2ccccc2c1=O`, which inhibition is on record?
The inhibition was 0.42%.

For `CCCn1c(SCC(=O)N2c3ccccc3Sc3ccccc32)nc2ccccc21`, which inhibition is on record?
Its inhibition is -6.61%.

With `CCN1CCCC1CNC(=O)c1ccc(N2CCOCC2)c(NS(=O)(=O)c2ccc(OC)cc2)c1` (configuration not stated) as the molecule, how does the inhibition read?
Its inhibition is 2.06%.

For `CCN1CSC(=S)N(Cc2ccccc2)C1`, which inhibition is on record?
The inhibition was -1.16%.

For `COc1ccc(CN2CN(C(C)C)CSC2=S)cc1`, which inhibition is on record?
Its inhibition is 16.3%.

Which inhibition does the source give for `NCCCC[C@@H]1NC(=O)c2cc([N+](=O)[O-])cc(I)c2SC[C@@H](C(=O)NCC(N)=O)NC(=O)CNC1=O` here?
Its inhibition is -0.813%.

Which inhibition does the source give for `COc1cc(CNCCCN2CCOCC2)ccc1OCC(=O)Nc1cccc(C(F)(F)F)c1` here?
The inhibition was 8.04%.

With `CCOc1cc(CNCCCN2CCOCC2)ccc1OCC(=O)Nc1cccc2ccccc12` as the molecule, how does the inhibition read?
Its inhibition is 9.38%.

For `CC(C)c1ccccc1NC(=O)C1CN(S(=O)(=O)c2ccccc2)CCN1S(=O)(=O)c1ccccc1` (configuration not stated), which inhibition is on record?
The inhibition was -5.27%.

For `O=C(N/C(=C/c1cccnc1)C(=O)N1CCOCC1)c1ccccc1Cl`, which inhibition is on record?
The inhibition was 1.54%.

With `COc1ccc(C)cc1Nc1n[n+](-c2ccccc2)c(-c2ccc(N(C)C)cc2)s1` as the molecule, how does the inhibition read?
Its inhibition is -6.34%.

Which inhibition does the source give for `C[n+]1c(-c2ccccc2)sc2ccccc21` here?
Its inhibition is -0.28%.

With `CCCCn1c(SCC(=O)Nc2cc(C)on2)nnc1-c1ccncc1` as the molecule, how does the inhibition read?
Its inhibition is 7.28%.

With `Cc1ccc(C(=O)N/C(=C\c2ccco2)C(=O)N2CCCCC2)cc1` as the molecule, how does the inhibition read?
The inhibition was 11.1%.

Which inhibition does the source give for `CC(=O)C1=C(C)NC2=C(C(=O)c3ccccc32)C1c1ccccc1` (configuration not stated) here?
The inhibition was -9.36%.

Which inhibition does the source give for `CC1=C(C#N)C(c2ccccc2)C2=C(N1)c1ccccc1C2=O` (configuration not stated) here?
Its inhibition is -2.93%.

Which inhibition does the source give for `COC(=O)C1=C(C)N(CC2CC2)C(=NCCN2CCOCC2)N[C@H]1c1ccccc1` here?
The inhibition was -21.7%.

For `COc1cc(/C=N/NC(=O)c2ccncc2)ccc1OCC(=O)Nc1ccc(C)c(C)c1`, which inhibition is on record?
The inhibition was 8.17%.

With `COc1ccc(C(OCC(O)CNCCc2ccccc2)c2ccc(OC)cc2)cc1` (configuration not stated) as the molecule, how does the inhibition read?
Its inhibition is -15.4%.

With `COc1ccccc1COCC(O)CNCCc1ccc(C(F)(F)F)cc1` (configuration not stated) as the molecule, how does the inhibition read?
Its inhibition is 5.56%.

With `Cc1ccc(OCC(O)CNCc2ccc(F)cc2)cc1` (configuration not stated) as the molecule, how does the inhibition read?
The inhibition was -1.28%.

With `Cc1ccc(C(OCC(O)CNC(C)c2ccccc2)c2ccccc2)cc1` (configuration not stated) as the molecule, how does the inhibition read?
The inhibition was -20.1%.

Which inhibition does the source give for `COc1ccc2cc(CN(Cc3cccnc3)Cc3nnnn3Cc3ccccc3)c(=O)[nH]c2c1` here?
The inhibition was -1.66%.

With `CCOC(=O)CSc1c(-c2ccc(Cl)cc2)[nH]c2ccccc12` as the molecule, how does the inhibition read?
The inhibition was -5.57%.

Which inhibition does the source give for `CC1(C)CC(=O)C=C(Nc2ccc(C(=O)O)c(O)c2)C1` here?
The inhibition was -4.27%.

For `N#C/C(=C\c1cn(CCOc2ccccc2)c2ccccc12)C(=O)NCc1cccs1`, which inhibition is on record?
The inhibition was -5.68%.

With `COc1ccnc(Oc2ccc(C)cc2)c1C#N` as the molecule, how does the inhibition read?
Its inhibition is 5.63%.

Which inhibition does the source give for `Cc1ccc(C)c(SCC(=O)NCC(c2ccco2)N2CCCCC2)c1` (configuration not stated) here?
Its inhibition is 19.8%.

Which inhibition does the source give for `COc1ccc(NS(=O)(=O)c2cccc(C(=O)NNC(=O)c3cncc(Br)c3)c2)cc1` here?
Its inhibition is 11.8%.

With `COc1ccccc1N1CCN(C(=O)/C=C/c2cccs2)CC1` as the molecule, how does the inhibition read?
The inhibition was -0.34%.

With `Cc1cc(NS(=O)(=O)c2ccc(NC(=O)Nc3ccccc3)cc2)no1` as the molecule, how does the inhibition read?
The inhibition was -1.36%.

With `Cc1cc(NS(=O)(=O)c2ccc(NC(=O)Nc3cccc(C(F)(F)F)c3)cc2)no1` as the molecule, how does the inhibition read?
The inhibition was -2.04%.

For `CCN1c2ccccc2NC2C1C(C(C)=O)C(=O)N2c1ccc(Cl)cc1` (configuration not stated), which inhibition is on record?
Its inhibition is -5.05%.

For `CCCN1C(=O)c2ccccc2NC1c1cc(OC)c(OC)c(OC)c1` (configuration not stated), which inhibition is on record?
Its inhibition is 4.01%.

For `COc1ccc(-c2[nH]ncc2-c2nc(C)cs2)c(O)c1`, which inhibition is on record?
The inhibition was -0.79%.

Which inhibition does the source give for `COc1ccc(OCC(O)Cn2c(=N)n(Cc3ccccc3)c3ccccc32)cc1` (configuration not stated) here?
The inhibition was 10.7%.

With `Cc1ccc(OCC(O)Cn2c(=N)n(Cc3ccccc3)c3ccccc32)cc1` (configuration not stated) as the molecule, how does the inhibition read?
The inhibition was -18.7%.

Which inhibition does the source give for `Cc1cccc(OCC(O)Cn2c(=N)n(Cc3ccccc3)c3ccccc32)c1` (configuration not stated) here?
The inhibition was -11.7%.

Which inhibition does the source give for `N=c1n(Cc2ccccc2)c2ccccc2n1CC(O)COc1ccccc1` (configuration not stated) here?
Its inhibition is -2.26%.

Which inhibition does the source give for `Cc1ccn2cc(-c3cccc(NS(C)(=O)=O)c3)nc2c1` here?
The inhibition was -0.47%.

For `CN(C)c1cccc(C(=O)OCC(=O)Nc2ccccc2-c2ccccc2)c1`, which inhibition is on record?
The inhibition was -5.83%.

With `Cc1ccc(OCCNC(=O)CCC(=O)N2CCOCC2)cc1` as the molecule, how does the inhibition read?
Its inhibition is 1.97%.

For `CNCc1c(OCc2ccc(F)cc2)ccc2ccccc12`, which inhibition is on record?
Its inhibition is 20.5%.

Which inhibition does the source give for `CNCc1c(OCc2ccccc2)ccc2ccccc12` here?
Its inhibition is 15.5%.

With `Cc1cc(C)c2nc(C)cc(Nc3ccc(C(=O)NCCO)cc3)c2c1` as the molecule, how does the inhibition read?
The inhibition was 1.42%.

Which inhibition does the source give for `COc1ccc2oc(C(=O)OCC(=O)N3CC(C)OC(C)C3)c(C)c2c1` (configuration not stated) here?
Its inhibition is 1.14%.

With `O=C1C=C(Nc2cccc3cccnc23)c2ccccc2C1=O` as the molecule, how does the inhibition read?
The inhibition was 1.58%.

With `CCOC(=O)c1ccc(NC2=CC(=O)C(=O)c3ccccc32)cc1` as the molecule, how does the inhibition read?
The inhibition was 0.12%.

For `Cc1ccc(NC2=CC(=O)C(=O)c3ccccc32)cc1`, which inhibition is on record?
Its inhibition is 5.69%.

Which inhibition does the source give for `O=C1C=C(Nc2ccccc2C(=O)O)c2ccccc2C1=O` here?
Its inhibition is 8.73%.

For `CS(=O)(=O)N(CC(=O)N1CCC(C(N)=O)CC1)C1CCCCC1`, which inhibition is on record?
The inhibition was -1.33%.

With `CCOC(=O)Cc1csc(NC(=O)c2ccc3ncsc3c2)n1` as the molecule, how does the inhibition read?
The inhibition was -6%.

With `COc1ccc(-n2nc(C(=O)NCC(=O)NCc3ccccc3OC)c3ccccc3c2=O)cc1` as the molecule, how does the inhibition read?
The inhibition was 8.47%.

Which inhibition does the source give for `c1ccc(CN2CCN(c3nc(N4CCOCC4)c4ccccc4n3)CC2)cc1` here?
Its inhibition is -3.61%.

With `OCCNc1nc(N2CCN(Cc3ccccc3)CC2)nc2ccccc12` as the molecule, how does the inhibition read?
Its inhibition is 1.64%.

For `OCCN1CCN(c2nc(NCc3ccco3)c3ccccc3n2)CC1`, which inhibition is on record?
Its inhibition is 3.47%.

For `c1ccc(N2CCN(c3nc(NCc4ccco4)c4ccccc4n3)CC2)cc1`, which inhibition is on record?
Its inhibition is 13.6%.

For `O=C(NC(=S)N1CCN(c2ccc([N+](=O)[O-])cc2)CC1)c1ccco1`, which inhibition is on record?
Its inhibition is -9.69%.

With `CCC1(c2ccccc2)NC(=O)N(CC(=O)Nc2nnc(C3CC3)s2)C1=O` (configuration not stated) as the molecule, how does the inhibition read?
The inhibition was -9.36%.

With `COc1ccc(OC)c2[nH]c(=O)c(CCNS(=O)(=O)c3ccc(C)cc3)cc12` as the molecule, how does the inhibition read?
The inhibition was 7.93%.

Which inhibition does the source give for `C#CCOCCOCCOCCNc1nc(N2CCN(C(=O)C(CCC(=O)O)n3cc(C(N)CC(C)C)nn3)CC2)nc(N2CCN(C(=O)C(Cc3cc4ccccc4[nH]3)n3cc(C(N)Cc4ccc(O)cc4)nn3)CC2)n1` (configuration not stated) here?
The inhibition was -1.42%.

Which inhibition does the source give for `C#CCOCCOCCOCCNc1nc(N2CCN(C(=O)[C@H](CCC(=O)O)n3cc(C(N)Cc4ccc(O)cc4)nn3)CC2)nc(N2CCN(C(=O)[C@H](Cc3cc4ccccc4[nH]3)n3cc(C(N)CC(C)C)nn3)CC2)n1` (some centres not stated) here?
Its inhibition is 5.34%.

Which inhibition does the source give for `C#CCOCCOCCOCCNc1nc(N2CCN(C(=O)[C@H]([C@@H](C)CC)n3cc([C@@H](N)CC(C)C)nn3)CC2)nc(N2CCN(C(=O)[C@H](Cc3cc4ccccc4[nH]3)n3cc([C@@H](N)Cc4ccc(O)cc4)nn3)CC2)n1` here?
The inhibition was -29.1%.

Which inhibition does the source give for `C#CCOCCOCCOCCNc1nc(N2CCN(C(=O)[C@H](Cc3ccc(O)cc3)n3cc([C@@H](N)C(C)CC)nn3)CC2)nc(N2CCN(C(=O)[C@H](Cc3cc4ccccc4[nH]3)n3cc([C@@H](N)CC(C)C)nn3)CC2)n1` (some centres not stated) here?
The inhibition was 11%.

Which inhibition does the source give for `C#CCOCCOCCOCCNc1nc(N2CCN(C(=O)[C@H]([C@@H](C)CC)n3cc([C@@H](N)Cc4ccc(O)cc4)nn3)CC2)nc(N2CCN(C(=O)[C@H](Cc3cc4ccccc4[nH]3)n3cc([C@@H](N)C(C)CC)nn3)CC2)n1` (some centres not stated) here?
The inhibition was 17.7%.

With `C#CCOCCOCCOCCNc1nc(N2CCN(C(=O)C(Cc3ccc(O)cc3)n3cc(C(N)CC(C)C)nn3)CC2)nc(N2CCN(C(=O)C(Cc3cc4ccccc4[nH]3)n3cc(C(N)C(C)CC)nn3)CC2)n1` (configuration not stated) as the molecule, how does the inhibition read?
The inhibition was 18.1%.
